# Assay results reported in PubChem BioAssay (Tox21).
# Unmarked numbers belong to inactive results. Entries that show only a call come without a potency. Activity calls are given as the source filed them. Unless noted, calls follow the shape of the full dose curve.
# Target: KiSS-1 receptor (Homo sapiens) (UniProt Q969F8)
# Assay: Human kisspeptin (KISS1R) small molecule agonists, calcium flux assay in KISS1R-HEK293 cells (AID 1920064; active = well fitted activation curve with a large enough effect in the repeat runs)
# Conditions: KISS1R-HEK293, calcium flux fluorescence, agonist; series mostly up to 76.8 µM
# Outline: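 After overnight (18 h) culture at 37 C/5% CO2, human KISS1R-HEK293 cells received calcium dye for 1 h, then test compound; emission at 540 nm (excitation 480 nm) was tracked for 3 min.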
# KiSS-1 receptor (Homo sapiens), sequence (Q969F8 whole entry, looked up): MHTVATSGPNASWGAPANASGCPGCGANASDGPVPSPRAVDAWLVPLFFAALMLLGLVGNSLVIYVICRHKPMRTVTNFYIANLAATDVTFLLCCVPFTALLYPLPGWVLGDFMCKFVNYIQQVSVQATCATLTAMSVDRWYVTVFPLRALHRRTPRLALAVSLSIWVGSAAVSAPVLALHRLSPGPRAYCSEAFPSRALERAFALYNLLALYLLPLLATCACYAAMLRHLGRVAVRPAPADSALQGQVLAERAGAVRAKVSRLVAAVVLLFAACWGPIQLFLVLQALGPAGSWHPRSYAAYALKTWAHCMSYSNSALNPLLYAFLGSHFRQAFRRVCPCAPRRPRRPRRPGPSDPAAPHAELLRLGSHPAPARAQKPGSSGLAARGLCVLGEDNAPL
Compound,Potency,activation
O=c1cc(-c2ccccc2)oc2ccccc12,inactive,
O=C(O)c1cc2ccccc2cc1O,inactive,
CS(=O)(=O)c1ccc(Cl)cc1,inactive,
S=C(NC1CCCCC1)NC1CCCCC1,inactive,
O=C(O)CCCCCCCCCCCC(=O)O,inactive,
N[C@H](Cc1c[nH]c2ccccc12)C(=O)O,inactive,
CC[C@H](c1ccc(O)cc1)[C@@H](CC)c1ccc(O)cc1,inactive,
C=CC(C)(O)CCC=C(C)C (stereo not drawn),inactive,
O=[N+]([O-])c1ccc2nc[nH]c2c1,inactive,
CC(C)(c1cc(Br)c(O)c(Br)c1)c1cc(Br)c(O)c(Br)c1,inactive,
BrC1CCC(Br)C(Br)CCC(Br)C(Br)CCC1Br (stereo not drawn),inactive,
COC(=O)Nc1nc2ccc(Sc3ccccc3)cc2[nH]1,inactive,
CCN(CC)c1ccc2c(C)cc(=O)oc2c1,inactive,
CC(=O)OCc1ccccc1,inactive,
c1ccc2c(c1)-c1cccc3c1c-2cc1ccccc13,inactive,
OCC(CO)(CO)CO,inactive,
CN1Cc2c(N)cccc2C(c2ccccc2)C1 (stereo not drawn),inactive,
CCCc1ccc(O)cc1,inactive,
Cc1cccnc1,inactive,
CCC(C)c1ccccc1O (stereo not drawn),inactive,

Compound,Potency,activation
CC1=CC[C@@H]2C[C@H]1C2(C)C,,-0.901% [at 15.8 µM]
OC1CCCC1,inactive,
NS(=O)(=O)c1ccc(N2CCCCS2(=O)=O)cc1,inactive,
N[C@@H](Cc1c[nH]c2ccccc12)C(=O)O,inactive,
CCCCCCCO,inactive,
N[C@@H](Cc1c[nH]c2ccc(O)cc12)C(=O)O,inactive,
CO[C@H]1C=CO[C@@]2(C)Oc3c(C)c(O)c4c(O)c(c(/C=N/N5CCN(C)CC5)c(O)c4c3C2=O)NC(=O)/C(C)=C\C=C[C@H](C)[C@H](O)[C@@H](C)[C@@H](O)[C@@H](C)[C@H](OC(C)=O)[C@@H]1C,inactive,
CC(COCC(C)OC(=O)c1ccccc1)OC(=O)c1ccccc1 (stereo not drawn),inactive,
O=C(O)/C=C/c1ccccc1,inactive,
CCCCCOC(C)=O,inactive,
CC(=O)OC1CC(C)OC(C)O1 (stereo not drawn),inactive,
COc1ccc(COC(C)=O)cc1,inactive,
CCCCCCCCCCCCOCCO,inactive,
NC[C@H](O)c1ccc(O)c(O)c1,inactive,
Cc1ccc(C(C)C)cc1O,inactive,
Nc1ccc(S(=O)(=O)Nc2ccc(Cl)nn2)cc1,inactive,
CC(C)(C)c1cc(Cc2cc(C(C)(C)C)c(O)c(C(C)(C)C)c2)cc(C(C)(C)C)c1O,inactive,
CCCCOCCOCCOC(=O)CCCCC(=O)OCCOCCOCCCC,inactive,
O=C(O)Cc1cccc(-c2cc(CCCCCCc3ccc(O[C@H]4O[C@H](CO)[C@@H](O)[C@H](O)[C@@H]4O)c(-c4cccc(CC(=O)O)c4)c3)ccc2O[C@H]2O[C@H](CO)[C@@H](O)[C@H](O)[C@@H]2O)c1,,-0.687% [at 0.29 µM]

# System: not listed separately
# Assay: G protein-coupled receptor (GPCR) small molecule agonists, calcium flux assay: HEK293 wild type cell line counter screen (AID 1920065)
# Conditions: HEK293 WT calcium flux, fluorescence, agonist mode; series mostly up to 57.6 µM
# Outline: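 Following 18 h incubation at 37 C/5% CO2, plates got calcium dye for 1 h; compounds, ATP or DMSO were then pinned in and fluorescence followed kinetically (480/540 nm).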
Compound,Potency,activation
O=c1cc(-c2ccccc2)oc2ccccc12,inactive,
O=C(O)c1cc2ccccc2cc1O,inactive,
CS(=O)(=O)c1ccc(Cl)cc1,inactive,
S=C(NC1CCCCC1)NC1CCCCC1,inactive,
O=C(O)CCCCCCCCCCCC(=O)O,inactive,
N[C@H](Cc1c[nH]c2ccccc12)C(=O)O,inactive,
CC[C@H](c1ccc(O)cc1)[C@@H](CC)c1ccc(O)cc1,inactive,
C=CC(C)(O)CCC=C(C)C (stereo not drawn),inactive,
O=[N+]([O-])c1ccc2nc[nH]c2c1,inactive,
CC(C)(c1cc(Br)c(O)c(Br)c1)c1cc(Br)c(O)c(Br)c1,inactive,
BrC1CCC(Br)C(Br)CCC(Br)C(Br)CCC1Br (stereo not drawn),inactive,
COC(=O)Nc1nc2ccc(Sc3ccccc3)cc2[nH]1,inactive,
CCN(CC)c1ccc2c(C)cc(=O)oc2c1,inactive,
CC(=O)OCc1ccccc1,inactive,
c1ccc2c(c1)-c1cccc3c1c-2cc1ccccc13,inactive,
OCC(CO)(CO)CO,inactive,
CN1Cc2c(N)cccc2C(c2ccccc2)C1 (stereo not drawn),inactive,
CCCc1ccc(O)cc1,inactive,
Cc1cccnc1,inactive,
CCC(C)c1ccccc1O (stereo not drawn),inactive,

Compound,Potency,activation
CC1=CC[C@@H]2C[C@H]1C2(C)C,,-1.47% [at 11.8 µM]
OC1CCCC1,inactive,
NS(=O)(=O)c1ccc(N2CCCCS2(=O)=O)cc1,inactive,
N[C@@H](Cc1c[nH]c2ccccc12)C(=O)O,inactive,
CCCCCCCO,inactive,
N[C@@H](Cc1c[nH]c2ccc(O)cc12)C(=O)O,inactive,
CO[C@H]1C=CO[C@@]2(C)Oc3c(C)c(O)c4c(O)c(c(/C=N/N5CCN(C)CC5)c(O)c4c3C2=O)NC(=O)/C(C)=C\C=C[C@H](C)[C@H](O)[C@@H](C)[C@@H](O)[C@@H](C)[C@H](OC(C)=O)[C@@H]1C,inactive,
CC(COCC(C)OC(=O)c1ccccc1)OC(=O)c1ccccc1 (stereo not drawn),inactive,
O=C(O)/C=C/c1ccccc1,inactive,
CCCCCOC(C)=O,inactive,
CC(=O)OC1CC(C)OC(C)O1 (stereo not drawn),inactive,
COc1ccc(COC(C)=O)cc1,inactive,
CCCCCCCCCCCCOCCO,inactive,
NC[C@H](O)c1ccc(O)c(O)c1,inactive,
Cc1ccc(C(C)C)cc1O,inactive,
Nc1ccc(S(=O)(=O)Nc2ccc(Cl)nn2)cc1,inactive,
CC(C)(C)c1cc(Cc2cc(C(C)(C)C)c(O)c(C(C)(C)C)c2)cc(C(C)(C)C)c1O,inactive,
CCCCOCCOCCOC(=O)CCCCC(=O)OCCOCCOCCCC,inactive,
O=C(O)Cc1cccc(-c2cc(CCCCCCc3ccc(O[C@H]4O[C@H](CO)[C@@H](O)[C@H](O)[C@@H]4O)c(-c4cccc(CC(=O)O)c4)c3)ccc2O[C@H]2O[C@H](CO)[C@@H](O)[C@H](O)[C@@H]2O)c1,,-0.122% [at 0.217 µM]
